# In PubChem BioAssay (Tox21):
# Records with an inconclusive call do not appear. Unmarked numbers belong to inactive results. Activity calls are given as the source filed them. The call rests on the fitted dose curve.
# Target: Thyrotropin receptor (Homo sapiens) (UniProt P16473)
# Assay: qHTS assay to identify small molecule antagonists of the thyroid stimulating hormone receptor (TSHR) signaling pathway (AID 1259385); further: nearly all actives have a fitted effect of over 20% in size
# Settings: TSHR-HEK293 cAMP HTRF, TSH-stimulated antagonist mode; series mostly up to 92.4 µM; activity change, negative = inhibition: at the top concentration
# Method in brief: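 Antagonist mode: compound-treated TSHR-expressing HEK293 cells were stimulated with 1.5 ng/mL TSH (final) in presence of Ro20-1724 for 30 min at RT. HTRF cAMP detection after 1 h; each compound tested at 15 concentrations, triplicate.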
# On the % scale 0 is the no-effect control and ±100 the full control effect; potency means the concentration at half of the fitted maximal effect.
# Chain of Thyrotropin receptor (Homo sapiens) (P16473 whole entry, looked up): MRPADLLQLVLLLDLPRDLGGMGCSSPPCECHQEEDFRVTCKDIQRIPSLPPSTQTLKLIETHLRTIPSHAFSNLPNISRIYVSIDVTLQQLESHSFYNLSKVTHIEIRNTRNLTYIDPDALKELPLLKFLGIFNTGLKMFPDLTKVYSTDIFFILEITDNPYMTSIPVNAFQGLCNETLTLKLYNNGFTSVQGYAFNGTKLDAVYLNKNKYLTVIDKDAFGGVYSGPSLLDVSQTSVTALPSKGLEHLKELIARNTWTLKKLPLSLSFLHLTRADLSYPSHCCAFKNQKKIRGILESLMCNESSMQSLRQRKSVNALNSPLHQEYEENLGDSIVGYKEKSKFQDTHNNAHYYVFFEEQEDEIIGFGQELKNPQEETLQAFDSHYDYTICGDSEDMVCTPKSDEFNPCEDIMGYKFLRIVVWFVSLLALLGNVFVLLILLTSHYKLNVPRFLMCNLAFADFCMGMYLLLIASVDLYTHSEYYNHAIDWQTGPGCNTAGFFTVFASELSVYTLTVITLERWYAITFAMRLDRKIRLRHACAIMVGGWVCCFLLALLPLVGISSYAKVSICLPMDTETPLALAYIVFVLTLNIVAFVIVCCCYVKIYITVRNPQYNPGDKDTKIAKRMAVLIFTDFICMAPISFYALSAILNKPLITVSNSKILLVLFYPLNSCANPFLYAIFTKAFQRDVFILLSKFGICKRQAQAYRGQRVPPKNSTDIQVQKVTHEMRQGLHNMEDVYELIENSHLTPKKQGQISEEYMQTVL
Structure (SMILES),"activity change, negative = inhibition",Potency
ClC(Cl)C(Cl)(Cl)Cl,-2.66%,
Cc1ccc([N+](=O)[O-])[c]2c1[O][Hg]2,,21.1 µM (active)
Clc1ccc(C2(Cn3cncn3)OCCO2)c(Cl)c1,1.9%,
S=C=NCCc1ccccc1,0.378%,
CC(C)N(C(=O)SC/C(Cl)=C/Cl)C(C)C,8.45%,
CCN(CC)CCc1c[nH]c2ccccc12,1.93%,
CCC1COC(Cn2cncn2)(c2ccc(Cl)cc2Cl)O1 (configuration not stated),3.54%,
CCC(C)c1cccc(C(C)CC)c1O (configuration not stated),-0.851%,
CCCCc1ccccc1,0.91%,
CC(Cc1ccc(OCC(=O)O)cc1)NCC(O)c1csc(C(F)(F)F)n1 (configuration not stated),-0.0641%,
CCC[CH2][Sn]([CH2]CCC)([CH2]CCC)[O][Sn]([CH2]CCC)([CH2]CCC)[CH2]CCC,0.334% [at 8.39 µM],
COc1ccc2c(c1OC)C(=O)O[C@@H]2[C@H]1c2cc3c(cc2CCN1C)OCO3,-8.55%,
C=CCOC(=O)c1ccccc1N,-3.87%,
O=[N+]([O-])c1ccc(CCl)cc1,1.02%,
COc1cnc(OC)n2nc(NS(=O)(=O)c3c(OCC(F)F)cccc3C(F)(F)F)nc12,1.12%,
Nc1ccccc1-c1ccccc1,-6.52%,
O=C(Cl)c1ccccc1F,2.27%,
CC(C)C(Br)C(=O)NC(N)=O (configuration not stated),2.8% [at 42.5 µM],
CC(C)=CC1C(C(=O)OC(C#N)c2cccc(Oc3ccccc3)c2)C1(C)C (configuration not stated),0.206%,
COC(=O)c1ccccc1S(=O)(=O)NC(=O)Nc1nc(C)nc(OC)n1,-0.652%,
CNC(=O)/C=C(\C)OP(=O)(OC)OC,0.202%,
C#CCC1=C(C)C(OC(=O)C2C(C=C(C)C)C2(C)C)CC1=O (configuration not stated),-2.93%,
